From ChEMBL document CHEMBL1157539, “Thousands of chemical starting points for antimalarial lead identification” (Nature, 2010)

Columns and labels:
Type in all cases: functional
Plasmodium falciparum [1] = test: GSK_TCMDC: Inhibition of Plasmodium falciparum 3D7 in whole red blood cells, using parasite LDH activity as an index of growth. Test compounds present at 2uM
Plasmodium falciparum [2] = test: GSK_TCMDC: Inhibition of Plasmodium falciparum Dd2 in whole red blood cells, using parasite LDH activity as an index of growth. Test compounds present at 2uM
HepG2 = test: GSK_TCMDC: Percent inhibition of human HepG2 cell line. Test compounds present at 10uM.

Structure (SMILES) | Inhibition (Plasmodium falciparum [1]) [%] | Inhibition (Plasmodium falciparum [2]) [%] | Inhibition (HepG2) [%]
Cc1cc2ccc(-c3cccc(CN)c3)cc2nc1N.Cl | 100 | 1 | 0
COc1ccc(CNC(=O)c2cnc3c(O)cccc3c2Nc2cccc(NC(=O)c3ccc(Cl)c(Cl)c3)c2)cc1.O=C(O)C(F)(F)F | 96 | 89 | 54
O=C(NC1CCN(CCN2CCC(c3ccccc3C(F)(F)F)CC2)CC1)c1ccc(-c2ccc(Cl)cc2)cc1 | 100 | 68 | 39
Cl.c1ccc(-c2cc(NCCCCNc3cc(-c4ccccc4)nc4ccccc34)c3ccccc3n2)cc1 | 100 | 97 | 70
Cc1cccc2nc(-c3cccc(-c4cccc(NC(=O)c5ccc(C(N)=O)cc5)c4)c3)[nH]c12 | 100 | 34 | 25
COc1ccc2c(NN=Cc3ccccn3)ccnc2c1 | 100 | 96 | 14
N#Cc1cccc(C(=O)N2CCOC(CCN3CCC(c4ccccc4)CC3)(c3ccc(Cl)c(Cl)c3)C2)c1 (stereo unspecified) | 87 | 49 | 51
CCc1c(C(=O)NC2CCC(N3CCC(c4ccccc4C)CC3)CC2)[nH]c2ccc(Br)cc12 (stereo unspecified) | 100 | 99 | 81
COc1cc(Cc2cnc(N)nc2N)cc(OC)c1OC [TRIMETHOPRIM] | 88 | 2 | 0
Cn1ccnc1Sc1ncccc1[N+](=O)[O-] | 96 | 2 | 0
Cc1cccc2nc(-c3ccc(-c4ccc(CN5CCCCC5CO)cc4)cc3)[nH]c12.O=C(O)C(F)(F)F (stereo unspecified) | 100 | 76 | 32
COc1ccc2nccc([C@@H](O)CN3CCC(NC(=O)c4cccc(-c5cc(C)no5)c4)CC3)c2c1 | 93 | 89 | 19
COc1cc2nc(N3CCC(CNC(=O)c4ccc(-c5ccc(C#N)cc5)cc4)CC3)nc(N)c2cc1OC | 100 | 99 | 21
CCCNC[C@@H](O)[C@H](Cc1ccccc1)NC(=O)c1cc(NCC)cc(N2CCCCS2(=O)=O)c1.Cl | 97 | 74 | 0
CCCN1CCN(CCCNc2c3ccccc3nc3ccccc23)CC1.Cl | 99 | 0 | 36
Br.CC1(C)N=C(N)N=C(N)N1OCC1COc2ccccc2O1 (stereo unspecified) | 96 | 66 | 56
CC[C@H](C)CNC(=O)c1cccc(-c2ccc(CN3CCC(N4CCCC4)CC3)cc2)n1.O=C(O)C(F)(F)F | 100 | 82 | 41
O=C(NC(=O)c1ccccc1O)c1ccccc1O | 97 | 79 | 0
OC1CCC(Nc2ccc3ncc(-c4ccc(Cl)cc4)n3n2)CC1 (stereo unspecified) | 97 | 98 | 57
CN1CCN(CCCN(Cc2cccc(-c3cccc(CNC4CCCC4)c3)c2)C(=O)/C=C/c2ccccc2)CC1.O=C(O)C(F)(F)F | 100 | 99 | 84
CCCN(CCC)S(=O)(=O)c1ccc(C(=O)N2CCC(C(=O)OCC)CC2)cc1 | 98 | 41 | 26

Structure (SMILES) | Inhibition (Plasmodium falciparum [1]) [%] | Inhibition (Plasmodium falciparum [2]) [%] | Inhibition (HepG2) [%]
CN1CCCN(Cc2ccc(-c3cccc(NC(=O)c4ccc(F)cc4)c3)cc2)CC1.O=C(O)C(F)(F)F | 89 | 8 | 29
c1ccc(Oc2ccc(Nc3ccnc4ccc(-c5ccco5)cc34)cc2)cc1 | 87 | 32 | 0
COc1cc(NC(=O)C(c2ccc(Cl)cc2)C(C)C)cc(OC)c1OC (stereo unspecified) | 100 | 100 | 10
COc1ccc(C(=O)Nc2ccc(Nc3nc(C)cc(N(C)C)n3)cc2)c(OC)c1 | 100 | 72 | 34
NS(=O)(=O)c1ccc(CNc2ccc3ncc(-c4ccc(Cl)cc4)n3n2)cc1 | 96 | 99 | 26
COc1ccc2c(Nc3ccc(N4CCN(C)CC4)cc3)cc(C)nc2c1 | 100 | 9 | 23
Cl.c1ccc2c(C3CCN(CCCCOc4ccc5c(c4)CCN(C4CCC4)CC5)CC3)c[nH]c2c1 | 100 | 100 | 80
Cc1onc(-c2c(Cl)cccc2Cl)c1C(=O)NC1=NC(C)(C)ON1c1ccccc1 | 97 | 36 | 6
Cc1cccc2nc(-c3cccc(-c4cccc(NC(=O)c5ccoc5)c4)c3)[nH]c12 | 99 | 71 | 19
N#Cc1cccc(Nc2nccc(NCC(O)c3cccc(C(F)(F)F)c3)n2)c1 (stereo unspecified) | 99 | 84 | 4
COc1ccc(CN2CCC(CN3CC4(OC3=O)c3ccccc3-c3ccccc34)C2)c(O)c1 (stereo unspecified) | 100 | 79 | 22
CSc1ccc(C=CC(=O)NC(=O)c2ccccc2O)cc1 | 97 | 96 | 2
CC(C)c1cc(N)c2cc(NC(=O)COCC(=O)Nc3ccc4nc(C(C)C)cc(N)c4c3)ccc2n1 | 95 | 95 | 0
Fc1ccc2c(NN=CC=Cc3ccccc3)ccnc2c1 | 100 | 98 | 0
COc1ccc2nccc([C@@H](O)CN3CCC(NCc4ccc5sc(=O)[nH]c5c4)CC3)c2c1.O=C(O)C(=O)O | 98 | 0 | 1
COc1ccc2ncc(F)c(NC(=O)C3CCC(NCc4cc5c(F)cccc5[nH]4)CC3)c2n1.Cl (stereo unspecified) | 91 | 29 | 39
CCN(CC)Cc1ccc2c(=O)cc(CCc3cccc(F)c3F)n(CC(=O)N(Cc3ccc(-c4ccc(C(F)(F)F)cc4)cc3)C(C)C)c2c1.O=C(O)C(O)C(O)C(=O)O | 100 | 63 | 82
Cc1cnc(NCCc2ccc(F)cc2)nc1NCCC(=O)Nc1ccccc1.O=C(O)C(F)(F)F | 89 | 17 | 3
O=C(O)C(F)(F)F.O=S(=O)(NCCN1CCCC1)c1ccc(-c2ccc(CNCc3ccc(F)cc3)cc2)s1 | 100 | 44 | 42
COc1ccc(CCn2c(=N)c(C(=O)NCc3cccnc3)cc3c(=O)n4ccccc4nc32)cc1 | 98 | 5 | 16
O=C(NCc1cccc2ccccc12)[C@@H]1CCCN1C(=O)c1ccc(O)c(-c2ccc(Cl)c(Cl)c2)c1 | 98 | 71 | 0

Structure (SMILES) | Inhibition (Plasmodium falciparum [1]) [%] | Inhibition (Plasmodium falciparum [2]) [%] | Inhibition (HepG2) [%]
O=C(Nc1ccsc1)Nc1cccc(-c2cccc(-c3nc4cc(F)ccc4[nH]3)c2)c1 | 100 | 41 | 46
Cc1nc(C)c(-c2ccc(-c3ccc(F)cc3)cc2)c(O)c1Br | 94 | 52 | 12
Cc1[nH]c(C)c([N+](=O)[O-])c(=O)c1-c1ccc(Oc2ccc(OC(F)(F)F)cc2)cc1 | 97 | 97 | 0
Cc1ccc(N)cc1-c1nc(NC2CC(C)(C)NC(C)(C)C2)nc2c1ccc(=O)n2-c1c(F)cccc1F | 98 | 1 | 0
COc1ccc(-c2ccc(NC(=O)c3ccc(C#N)cc3)c(F)c2)cc1CN(C)CCN(C)C.O=C(O)C(F)(F)F | 88 | 0 | 24
Cc1ccc(S(=O)(=O)NC(=N)NC(N)=O)cc1 | 94 | 2 | 26
CC(C)c1cccc(OCC2CCN(c3ccc(C(=O)Nc4ccccc4)cn3)CC2)c1 | 95 | 90 | 9
CS(=O)(=O)NCCCNCc1cccc(-c2csc(-c3nc4ccccc4[nH]3)c2)c1.O=C(O)C(F)(F)F | 95 | 9 | 23
CN(CCc1ccccn1)Cc1ccc(-c2ccc(-c3nc4ccccc4[nH]3)s2)cc1 | 100 | 48 | 29
N#Cc1cc(C(=O)c2cc(Cl)ccc2O)cn(-c2cccc(C(F)(F)F)c2)c1=O | 87 | 7 | 0
Cc1cc(OCCCN2CCC(NS(=O)(=O)c3ccc(C(F)(F)F)cc3)CC2)c2ccccc2n1 | 95 | 24 | 12
COc1cc(Cc2cnc(N)nc2N)cc(OCCCCC2SC(=O)NC2=O)c1Br (stereo unspecified) | 94 | 0 | 15
Cl.Nc1c2c(nc3ccc(C(=O)Nc4cc(I)c(O)c(I)c4)cc13)CCCC2 | 96 | 64 | 14
O=C(Nc1cc(C(F)(F)F)cc(C(F)(F)F)c1)N1CCC(CCN2CCC(c3c[nH]c4ccccc34)CC2)CC1 | 91 | 16 | 17
CS(=O)(=O)N(CC(O)Cn1c2ccc(Cl)cc2c2cc(Cl)ccc21)c1ccccc1 (stereo unspecified) | 100 | 98 | 2
COc1cccc(C(=O)Nc2ccc(Oc3ccc(Cl)cc3)cc2)c1 | 92 | 0 | 33
Cc1ccccc1C1CCN(C2CCC(NC(=O)C3=Cc4cc(Cl)ccc4OC3)CC2)CC1 (stereo unspecified) | 100 | 99 | 51
Cc1cc2nc(-c3ccc(C(=O)NC4CCN(Cc5ccccc5)CC4)s3)[nH]c2cc1C | 99 | 82 | 33
Cc1cc(C(=O)CN2C(=O)NC3(CCCc4ccccc43)C2=O)c(C)n1Cc1ccc(F)cc1 (stereo unspecified) | 92 | 53 | 4
COc1ccc(-c2cccc(NC(=O)c3cccc(Cl)c3)c2)cc1CN1CCC(O)CC1.O=C(O)C(F)(F)F | 98 | 16 | 38
